These results are taken from PubChem BioAssay (NCI).

This is part of a sample that, as a whole, favours compounds with a hit. Of some 83,000 tested, about 20% had one in any assay.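 Percent growth is the endpoint: 0 to 100 indicates growth inhibition (40 means 60% inhibition), 0 means no net growth, and negative values indicate cell death.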 Values without a mark were called inactive. The source made the active and inactive calls. The calls were made as follows: active = growth percent below 10; inactive = the rest.

Assay in all cases: NCI-60 one-dose screen, 48 h (100 = growth as untreated, 0 = no growth, -100 = all killed)
Common to all, as to conditions: 10 µM unless noted

Test [1] relates to T-47D breast.
Test [2] relates to BT-549 breast.
The subject of test [3] is MDA-MB-435 melanoma.
The subject of test [4] is SW-620 colon.
Test [5] relates to MCF7 breast.
Test [6] relates to HCT-116 colon.
Test [7] has as its system HCC-2998 colon.
Test [8] has as its system KM12 colon.

For `CCCCCCCCCCCCCCCCCC1=NC(C)(C)CN1CC(C)O` (stereo not given), the growth in test [1] was 72.6%; in test [2] it was 101%; in test [3] it was 50.9%; in test [4], 3.6% (active); in test [5], 42.4%; in test [6], 7.84% (active). Moreover, the growth in test [7] was 75.3%; in test [8], 44.1%.
Take `CN(C)CCCC1(c2ccc(F)cc2)OCc2cc(-c3cc4ccccc4s3)ccc21` (stereo not given): the growth was -2.98% (active) in test [1]; 80.1% in test [2]; -84.4% (active) in test [3]; -70% (active) in test [4]; -53.5% (active) in test [5]; -80.6% (active) in test [6]. The growth in test [7] is -78.4% (active); in test [8] it was -72.1% (active).
Take `CC1CCN(C(=S)SCC(=O)NC(=O)c2ccccc2)CC1`: the growth in test [1] was 84.7%; in test [2], 106%; in test [3] it was 106%; in test [4] it was 105%; in test [5] it was 95.7%; in test [6], 109%. Also, the growth in test [7] is 115%; in test [8], 97%.
`Cc1ccc(-c2csc(N(C(=O)N3CCN(c4cc5c(cc4F)c(=O)c(C(=O)O)cn5C4CC4)CC3)c3ccccc3)n2)cc1`: the growth was 13% in test [1]; -2.16% (active) in test [2]; 14.9% in test [3]; 19.1% in test [4]; 7.97% (active) in test [5]; 6.17% (active) in test [6]. Moreover, the growth in test [7] was 13.1%; in test [8], 4.3% (active).
On to `NS(=O)(=O)c1ccc(-c2cc(-c3nnc(SCC(=O)Nc4ccc(C(=O)/C=C/c5ccc(Cl)cc5)cc4)n3-c3ccccc3)c3ccccc3n2)cc1`, for which the growth was 79.9% in test [1]; 97.9% in test [2]; 94% in test [3]; 97.7% in test [4]; 70.6% in test [5]; 7.54% (active) in test [6]. Also, the growth in test [7] was 105%; in test [8] it was 92.1%.
With `O=C(c1c[nH]c2ccccc12)c1n[nH]c(=S)n1-c1cccc(Br)c1`, the growth is 26.1% in test [1]; 120% in test [2]; 102% in test [3]; 94.6% in test [4]; 33.4% in test [5]; 89.7% in test [6]. In addition, the growth in test [7] is 38.8%; in test [8], 50.7%.
Turning to `Cc1ccnc(Nc2ccc([N+](=O)[O-])c(NCCN3CCOCC3)n2)c1`, the growth was 83.9% in test [1]; 18.6% in test [2]; -20.5% (active) in test [3]; 27.9% in test [4]; 21% in test [5]; -12.9% (active) in test [6]. Besides, the growth in test [7] was 14.4%; in test [8] it was 5.83% (active).
Consider `CCOC(=O)C(Cc1ccc(OC)cc1)C(=O)OCC`, for which the growth in test [1] is 20.7%; in test [2], -9.62% (active); in test [3], 14.7%; in test [4], 35.1%; in test [5] it was 17.1%; in test [6], 17.8%. The growth in test [7] is 55.5%; in test [8], 7.78% (active).
Turning to `CC1(C)CC(=O)c2c(nn(-c3ccc(Br)cc3)c2-c2cn(-c3ccccc3)nc2-c2cccnc2)C1`, the growth in test [1] is 70.8%; in test [2], 86.9%; in test [3], 105%; in test [4], 91.4%; in test [5], 75.2%; in test [6], 85%. The figures for the growth in test [7] and in test [8] were 106% and 97.1%, respectively.
Turning to `COC(=O)N1CC(Oc2ccccn2)C2CC1c1ccccc1O2` (stereo not given), the growth in test [1] is 99.9%; in test [2] it was 99.5%; in test [3] it was 105%; in test [4], 102%; in test [5], 102%; in test [6] it was 97.2%. Moreover, the growth in test [7] is 104%; in test [8], 107%.
Turning to `COc1cc(-c2nc3cc(Cl)c(Cl)cc3[nH]2)ccc1OCC(=O)N=Nc1c(O)[nH]c2ccc(Cl)cc12`, the growth in test [1] was -4.31% (active); in test [2], 12%; in test [3] it was -57.7% (active); in test [4], -14.2% (active); in test [5] it was 1.63% (active); in test [6] it was -16.2% (active). Also, the values for the growth in test [7] and in test [8] were -39.2% (active) and 9.24% (active), respectively.
On to `C=C1C(=O)O[C@H]2[C@H]1CC/C(COC(=O)CSCSCC(=O)OC/C1=C/CC[C@@]3(C)O[C@H]3[C@H]3OC(=O)C(=C)[C@@H]3CC1)=C\CC[C@@]1(C)O[C@@H]21`, for which the growth is 20.9% in test [1]; -5.92% (active) in test [2]; 26.6% in test [3]; -9.08% (active) in test [4]; 16.7% in test [5]; -24% (active) in test [6]. For the same compound, the growth in test [7] is 16.5%; in test [8], 35.1%.
Turning to `Nc1nc2c(c3ncccc13)C(c1cccc(Cl)c1)Cc1ncccc1-2` (stereo not given), the growth was 30.1% in test [1]; 38.7% in test [2]; -57.9% (active) in test [3]; 23.1% in test [4]; 17.2% in test [5]; 24.4% in test [6]. For the same compound, the results for the growth in test [7] and in test [8] were 34.4% and 19.4%, respectively.
With `COc1ccc(-c2cc(-c3ccccc3)nc(N3CCN(CCNc4ccnc5cc(Cl)ccc45)CC3)n2)cc1`, the growth in test [1] was -48% (active); in test [2] it was 72.8%; in test [3], -72.1% (active); in test [4] it was -75.4% (active); in test [5], -84.8% (active); in test [6] it was -73.8% (active). For the same compound, the growth is -81.5% (active) in test [7] and -26.9% (active) in test [8].
As for `Cc1ccc(/C=C/C(=O)c2ccc(-n3cc(CN4CCN(c5cc6c(cc5F)c(=O)c(C(=O)O)cn6C5CC5)CC4)nn3)cc2)cc1`, the growth in test [1] was 86.7%; in test [2], 73.7%; in test [3] it was 77.4%; in test [4], 98.4%; in test [5], 59.2%; in test [6], 8.04% (active). Moreover, the growth in test [7] was 92.4%; in test [8], 84.1%.
